Data reported in the supplement of paper PMC10338343.
± gives the standard deviation.

tested on: EfPiwi piRISC loaded with L1MC piRNA (26 nt); assay: pre-steady-state target cleavage rate (min^-1); auxiliary factor: 500 nM Ephydatia muelleri Gtsf1; guide: L1MC piRNA 5'p-UAACUAAAUACUAUGCAAGCUGUAGG; MIWI and MILI are mouse PIWI proteins and EfPiwi is from a freshwater sponge; tags in brackets are library labels; higher = faster piRNA-guided slicing of the target
Method: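 Cleave-'n-Seq: a library of target RNAs (target site in constant flanks) at […] was incubated with 1 nM active freshwater sponge Ephydatia fluviatilis Piwi piRISC (synthetic 5'-monophosphorylated piRNA guide) with or without 500 nM EmGtsf1 at 33 °C for 1 min to 16 h. Uncleaved targets were sequenced and the pooled three trials fitted to a burst-and-steady-state model to give the pre-steady-state cleavage rate (min^-1). Sequence is the target site only. Fits with R² ≤ 0 are excluded.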

| Sequence | pre-steady-state target cleavage rate |
| --- | --- |
| UCCUGCUACAGGAUGCAUAGUAUUUAGUAA | 0.00317 ± 0.0021 |
| UCCUGGAACAGCUUGGAUAGUAUUUUGUUA | 0.00249 ± 0.0021 |
| UCCUGCUACAGCUUGCAUCGUAUUUAGUUA | 0.0091 ± 0.0022 |
| UCCUGGAACACCUUGCAUAGUAUUUAGAUA | 0.0026 ± 0.0026 |
| UCCUGGUACAGGAUGCAUAGUAUUUAGUUA | 0.00598 ± 0.003 |
| UCCUGGAUCCAGCUUGCAUAGUAUUUAGUUA | 0.126 ± 0.022 |
| UCCUGGAUCAGCUUCGCAUAGUAUUUAGUUA | 0.0389 ± 0.009 |
| UCCUGGAUGAGCUUGCAUAGUGUUUAGUUA | 0.00987 ± 0.0028 |
| UCCUGGUACAGCUUGCUUAGUAUUUAGAAA | 0.00224 ± 0.002 |
| UCCUGGAACAGCUUGCAAAGUAUUUAGUAA | 0.00293 ± 0.0022 |
| UCCUGGAUGUGGUUGCAUAGUAUUUAGUUA | 0.00426 ± 0.0039 |
| UCCUGGAUGUGCUUGCAUAAUAUUUAGUUA | 0.00327 ± 0.0027 |
| UCCUGGAACAGCUUGCAUAGUAUUUAGAAA | 0.00395 ± 0.0012 |
| UCCUGGUACAGCUAGCAUAGUAUUUAGAUA | 0.00618 ± 0.0029 |
| UCCUGCUACAGCUUGCAUAGUAUUAACUUA | 0.00397 ± 0.0027 |
| UCCUGGAUCAGCUUGCAUGGUAUUUAGUUA | 0.0193 ± 0.0038 |
| UCCUGCUUCAGCUUGCAUAGUAUUUAGAUA | 0.00521 ± 0.0024 |
| UCCUGGUAGUGCUUGCAUAGUAUUUAGUUA | 0.0152 ± 0.0047 |
| UCCUGGAACGAGCUUGCAUAGUAUUUAGUUA | 0.00926 ± 0.0022 |
| UCCUGCUACAGCUUGCAUAGUAUUAUCUAA | 0.00395 ± 0.0027 |

| Sequence | pre-steady-state target cleavage rate |
| --- | --- |
| UCCUGGUACUGCUUGCAUAGUAUUUAGAAA | 0.00409 ± 0.0019 |
| UCCUCCUACAGGUUGCAUAGUAUUUUGUUA | 0.00418 ± 0.0015 |
| UCCUCCUUCAGCUUGCAUAGUAUUUUGUUA | 0.00463 ± 0.0027 |
| UCCUCCUACUAGCUUGCAUAGUAUUUAGUUA | 0.127 ± 0.035 |
| UCCUGGAUGUCGAACCAUAGUAUUUGUUA | < 0.0001 |
| UCCUGGAUGAGCUUGCAUUGUAUUUAGAUA | 0.00248 ± 0.0021 |
| UCCUGCUACAGCUUGCAUACUAUUUAGUAA | 0.00476 ± 0.0026 |
| UCCUGGUAGAGCUAGCAUAGUAUUUAGUUA | 0.00968 ± 0.0033 |
| UCCUGGUAGAGCUUGCAUAGUAUUUAGUAA | 0.00742 ± 0.0038 |
| UCCUCCUAAAGCUUGCAUAGUAUUUAGUUA | 0.00604 ± 0.0023 |
| UCCUGGAACAGCAUGCAUAGUAUUAAGUUA | 0.00499 ± 0.0017 |
| UCCUGGAUCAGGUUGCAUAGAAUUUAGUUA | 0.00305 ± 0.0023 |
| UCCUGGAUCAGCUUGCGUAGUAUUUAGUUA | 0.0111 ± 0.0032 |
| UCCUCCUACUGCUUGCAAAGUAUUUAGUUA | 0.0558 ± 0.017 |
| UCCUGGAUGUCGAACCAUUGUAUUUAGUAA | < 0.0001 |
| UCCUCCAACAGCUUGCAUAGUAUUUAGAAA | 0.00461 ± 0.0019 |
| UCCUGGAUGUCCUUGCAUAGUAUUUAGUUUA | 0.00634 ± 0.003 |
| UCCUGGAACAGCUUGCAUAGUAUUUCAGUUA | 0.00308 ± 0.0026 |
| UCCUGGAUGAGCAUGCAUAGUAUUUAGAAA | 0.00289 ± 0.0024 |
| UCCUCCUAGUGCUUGCAUAGUAUUUAGAAA | 0.00361 ± 0.0021 |
